# Where “and” joins values, the source holds several entries; their conditions need not be identical. Equal values may be shown once.
# Assays:
# Assay type in all cases: functional
# Plasmodium falciparum [1] = experiment: GSK_TCMDC: Inhibition of Plasmodium falciparum 3D7 in whole red blood cells, using parasite LDH activity as an index of growth. Test compounds present at 2uM
# Plasmodium falciparum [2] = experiment: GSK_TCMDC: Inhibition of Plasmodium falciparum Dd2 in whole red blood cells, using parasite LDH activity as an index of growth. Test compounds present at 2uM
# HepG2 = experiment: GSK_TCMDC: Percent inhibition of human HepG2 cell line. Test compounds present at 10uM.
Structure (SMILES),Inhibition (Plasmodium falciparum [1]),Inhibition (Plasmodium falciparum [2]),Inhibition (HepG2)
NC1CCN(c2nc(NCCCc3ccc(O)cc3)nc(NCc3cccc4ccccc34)n2)CC1.O=C(O)C(F)(F)F,100%,2%,12%
Cc1cc(Nc2ccncc2)n2nc(C)c(-c3ccc(Cl)cc3)c2n1,100%,99%,0%
CC(C)c1ccc(NC(=O)NCC2CCCN(CCCCCNC(=O)/C=C/c3ccc(Cl)c(Cl)c3)C2)cc1 (stereo not drawn),98%,6%,87%
O=C(NCc1ccccc1)c1ncn(CCCN2CCC(N3CCCC3)CC2)c1-c1ccc(Cl)c(Cl)c1.O=CO,89%,36%,8%
COCCNCc1cccc(-c2ccc(CNC3CCN(Cc4ccccc4)CC3)cc2)c1.O=C(O)C(F)(F)F,100%,97%,34%
COc1cccc(-c2ccc(NC(=O)C3CCCN(Cc4cccc(OC)c4O)C3)cc2)c1 (stereo not drawn),98%,78%,13%
O=C(/C=C/c1ccc(Cl)c(Cl)c1)NCCCCCN1CCC(c2c[nH]c3ccccc23)C(O)C1 (stereo not drawn),96% and 99%,9% and 0%,34% and 12%
Brc1ccc(Nc2nc(NCC3CCCO3)c3ccccc3n2)cc1 (stereo not drawn),100%,99%,13%
CCn1cnc2c(N3CCCCS3(=O)=O)cc(C(=O)N[C@@H](Cc3ccccc3)[C@H](O)CNC3CCOCC3)cc21,99%,87%,7%
COc1cccc(-c2nn(C)c3sc(C(=O)NCCN(C)Cc4ccccc4)cc23)c1,92%,26%,21%
COC(=O)CCCCOc1c(OC)cc(Cc2cnc(N)nc2N)cc1OC,93%,0%,0%
COc1ccc2nccc([C@@H](O)CN3CCC(NCc4cc5ccccc5cn4)CC3)c2n1.O=C(O)C(=O)O,93%,14%,3%
C[C@H](Cc1ccc(OCCCOc2ccc(C[C@@H](C)NC[C@H](O)c3cccc(Cl)c3)cc2)cc1)NC[C@H](O)c1cccc(Cl)c1.Cl,99%,92%,99%
Cc1cc(NC(=O)c2ccco2)ccc1OC1CCN(Cc2ccccc2)CC1.O=C(O)C(F)(F)F,93%,95%,3%
COc1ccccc1C(=O)Nc1ccc(Nc2nc(C)cc(N(C)C)n2)cc1,100%,76%,1%
CS(=O)(=O)CCNCc1nc(-c2ccc3ncnc(Nc4ccc(OCc5cccc(F)c5)c(Cl)c4)c3c2)cs1.Cl,98%,34%,8%
Cc1cccc(C(=O)Nc2ccnc(N3CCC(N(C)Cc4cccc(O)c4)CC3)c2)c1.O=C(O)C(F)(F)F,95%,41%,7%
Nc1nc(N)c2c(ccc3c2ccn3CC2CC2)n1,96%,3%,46%
CC1CN(Cc2csc(Nc3ccccc3)n2)CC(C)O1 (stereo not drawn),91%,81%,4%
Cc1[nH]c(C)c(-c2ccc(CCc3cccc(C(F)(F)F)c3)nc2)c(=O)c1Cl,99%,97%,28%
CC1=NN(c2ccc(C)c(C)c2)C(=O)C1=NNc1cccc(-c2cccc(NC(=O)OC(C)(C)C)c2)c1O,94%,21%,39%

Structure (SMILES),Inhibition (Plasmodium falciparum [1]),Inhibition (Plasmodium falciparum [2]),Inhibition (HepG2)
C(=NNc1nc2ccccc2[nH]1)c1ccccc1OCc1ccccc1,100%,90%,15%
CCOc1c(C)cc(C(F)(F)F)cc1CNCCCNc1cc(=O)c2ccccc2[nH]1.Cl,97%,1%,0%
CCCCNC(=O)[C@@H](NC(=O)c1ccc(O)c(-c2ccc(Cl)c(Cl)c2)c1)C(C)C,97%,98%,0%
Cc1cc(N2CCCN(C)CC2)nc(Nc2ccc(Cl)cc2)n1,96%,11%,8%
O=C(CCC1CCCCC1)NCCNc1cccc2ccccc12,90%,57%,7%
CC(C)CCC[C@@H]([C@@H](CC1CCCCC1)C(=O)N[C@@H](CCCCNC(=O)OCc1ccccc1)C(=O)Nc1nccs1)N(O)C=O,98%,90%,0%
COc1cccc(NC(=O)c2ccc(NCCCN3CC(C)CC(C)C3)c([N+](=O)[O-])c2)c1 (stereo not drawn),100%,68%,14%
FC(F)(F)c1ccc2[nH]ccc(=NN=CC=Cc3ccccc3)c2c1,82%,9%,0%
CCc1ccc(CN2CCC(CN(c3ccc(N4CCOCC4)c(F)c3)S(=O)(=O)c3ccc(C(C)(C)CC)cc3)CC2)cc1.Cl,93%,94%,26%
CN1CC[C@@H](Oc2cc(C(=O)NCc3ccc(Cl)c(Cl)c3)ccc2C(F)(F)F)C1.Cl,88%,4%,8%
CN1CCC(C(=O)N(Cc2ccc(-c3ccc(CNCCc4ccc(S(C)(=O)=O)cc4)cn3)cc2)C2CCN(Cc3ccccc3)CC2)CC1.O=C(O)C(F)(F)F,100%,95%,11%
O=C(Nc1ccc(F)c(C(F)(F)F)c1)NC1CCN(CCCCCNC(=O)C2CC2c2ccc(Cl)c(Cl)c2)CC1 (stereo not drawn),100%,16%,96%
Cc1cccc2nc(-c3cccc(-c4ccc(NC(=O)CS(C)(=O)=O)cc4)c3)[nH]c12,85%,8%,3%
CN1CCC(NCc2cccc(-c3ccc(S(=O)(=O)NCc4ccccc4)cc3)c2)CC1.O=C(O)C(F)(F)F,100%,93%,61%
Br.C=CCc1cccc(C)c1OCCCON1C(=N)N=C(N)NC1(C)C,94%,95%,65%
COc1ccc2[nH]c(C)cc(=NN=Cc3cc(OC)c(OC)cc3OC)c2c1,100%,56%,1%
O=C(Nc1ccc(CN2CCN(S(=O)(=O)c3cccc(Cl)c3)CC2)cc1)c1cccs1.O=C(O)C(F)(F)F,84%,41%,9%
Cc1cccc(CC2CC(=O)N(c3ccc([N+](=O)[O-])cc3)C2=O)c1 (stereo not drawn),95%,1%,11%
O=C(NCCc1ccccc1)N(Cc1ccccc1-c1cccc(CNC2CCCC2)c1)C1CCN(Cc2ccccc2)CC1.O=C(O)C(F)(F)F,95%,87%,31%
O=C(Nc1ccc(S(=O)(=O)NCCCN2CCOCC2)cc1)c1cc(-c2ccccc2)[nH]n1,82%,29%,16%
COc1ccc(CNCCc2cccs2)cc1-c1ccc(S(=O)(=O)NCCN2CCCC2)cc1.O=C(O)C(F)(F)F,99%,30%,30%

Structure (SMILES),Inhibition (Plasmodium falciparum [1]),Inhibition (Plasmodium falciparum [2]),Inhibition (HepG2)
Cl.O=S(=O)(c1ccc2ccccc2c1)N1CCCN(Cc2ccc(OCCCN3CCCCC3)cc2)CC1,98%,11%,43%
CCN1CCN(c2cc(C)c3cc(NC(=O)c4cc(OC)cc(OC)c4)ccc3n2)CC1,100%,90%,0%
CCOc1ccc2[nH]c(C)cc(=NN=Cc3cccnc3)c2c1,100%,100%,18%
CC(C)(C)c1ccc(CNC(=O)c2ccc(CNC3CCC(N)CC3)s2)cc1 (stereo not drawn),100%,10%,41%
COc1ccc2c(N/N=C/c3ccc([N+](=O)[O-])cc3)ccnc2c1,100%,98%,0%
COc1ccc(NC(=O)N2CCN(CCCCCNC(=O)/C=C/c3ccc(C(F)(F)F)cc3)CC2)cc1Cl,94%,0%,25%
N#Cc1cccc(Nc2ncc3c(-c4cccc(NC(=O)Cc5cccc(Cl)c5)c4)c[nH]c3n2)c1.O=C(O)C(F)(F)F,100%,95%,0%
CO[C@H](C)[C@H](NC(=O)[C@H](CC(C)C)[C@H](CCC(F)(F)F)N(O)C=O)C(=O)Nc1nccs1,99%,96%,0%
CCOCc1cnc(C)nc1CNC(=O)c1c(C)[nH]c2ccc(C)cc12,84%,65%,8%
Cc1cc(NCCc2ccccc2)nc(N/C(=N/CC(=O)OC(C)(C)C)Nc2ccc(C(F)(F)F)cc2)n1.I,100%,97%,23%
COc1ccc(CNCc2cccc(-c3ccc(-c4nc5ccccc5[nH]4)cc3)c2)cc1.O=C(O)C(F)(F)F,100%,60%,22%
COc1ccc2ncc(F)c(CCN3CC(O)C(CNCc4ccc5c(c4)OCCO5)C3)c2n1.Cl (stereo not drawn),94%,35%,18%
Cc1cccc2nc(-c3ccc(-c4ccc(CNCC(C)C)cc4)cc3)[nH]c12.O=C(O)C(F)(F)F,100%,90%,14%
C=CCc1cccc(CN2CCC(c3cc(O)nc(-c4ccccn4)n3)CC2)c1O,91%,75%,46%
CC(C)COc1cc(C(=O)Nc2cnc3ccccc3c2)ccc1[N+](=O)[O-],97%,56%,19%
CN1CCCc2ccc(NC(=O)C=Cc3ccc(-c4ccc(F)cc4F)o3)cc2C1.O=C(O)C(F)(F)F,98%,20%,8%
N#Cc1ccc(CN2CCCN(Cc3cccc(NC(=O)c4ccc(-c5ccccc5)cc4)c3)CC2)cc1.O=C(O)C(F)(F)F,88%,12%,33%
COc1ccc(-c2nc3c(N)nc(N)nc3nc2C(C)C)cc1,96%,0%,71%
Cc1ccc(C(=O)Nc2ccc(C)c(OC3CCN(Cc4ccco4)C3)c2)cc1.O=C(O)C(F)(F)F (stereo not drawn),90%,49%,10%
